Assay outcomes: PubChem, National Center for Advancing Translational Sciences (NCATS)
This is a sample that favours compounds with a hit; in the whole collection about 16% have one here.
TDP1 inh: qHTS Assay for Inhibitors of Tyrosyl-DNA Phosphodiesterase (TDP1) | Tyrosyl-DNA phosphodiesterase 1 (Homo sapiens), Q9NUW8 | recombinant TDP1, AlphaScreen DNA substrate cleavage | Potency, µM (top dose mostly 130 µM), inactives show at the highest dose activity change, negative = inhibition, hits mostly inhibitors | 350,000 tested, 0.28% active | AID 485290, 2010; further: potency means the concentration at half of the fitted maximal effect; on the % scale 0 is the no-effect control and ±100 the full control effect; nearly all actives have a fitted effect of over 40% in size
Target sequence (Q9NUW8 whole entry, looked up): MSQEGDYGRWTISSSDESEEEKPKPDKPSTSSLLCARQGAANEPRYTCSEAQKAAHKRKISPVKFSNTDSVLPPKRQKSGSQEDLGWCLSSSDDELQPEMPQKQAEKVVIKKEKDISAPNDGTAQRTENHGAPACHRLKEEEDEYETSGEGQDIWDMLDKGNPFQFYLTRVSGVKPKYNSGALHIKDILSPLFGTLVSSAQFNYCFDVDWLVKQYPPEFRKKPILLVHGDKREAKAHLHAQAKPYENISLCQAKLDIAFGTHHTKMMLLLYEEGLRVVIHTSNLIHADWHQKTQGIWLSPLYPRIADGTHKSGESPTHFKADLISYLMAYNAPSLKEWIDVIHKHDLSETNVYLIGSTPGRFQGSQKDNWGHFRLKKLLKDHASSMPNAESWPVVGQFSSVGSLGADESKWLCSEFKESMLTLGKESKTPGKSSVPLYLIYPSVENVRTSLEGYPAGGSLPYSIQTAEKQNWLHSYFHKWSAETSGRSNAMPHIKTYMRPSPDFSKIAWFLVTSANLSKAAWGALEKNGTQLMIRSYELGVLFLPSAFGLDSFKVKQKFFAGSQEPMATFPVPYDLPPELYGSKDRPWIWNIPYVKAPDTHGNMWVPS
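Enzyme-compound mixtures sat 15 min at room temperature, followed by a 5 min reaction with 15 nM final substrate and 10 min with AlphaScreen beads. Recombinant human Tdp1 was used at 1 nM final.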
uPA generation: qHTS for Inhibitors of Cell Surface uPA Generation; AID 540303, 2011; Potency, µM (series often up to 38.3 µM), without a hit: at the top dose activity change, negative = inhibition, hits mostly inhibitors; 330,000 tested, 0.31% active; cell surface uPA generation assay, qHTS; active means well fitted inhibition curve with a large enough effect; inconclusive means small, poorly fitted or top-dose-only effect; inactive means no such curve, though single readings can be large or run the other way; tested in mouse RAW 264.7 cells; further: potency means the concentration at half of the fitted maximal effect; on the % scale 0 is the no-effect control and ±100 the full control effect; nearly all actives have a fitted effect of over 55% in size
DT40 TDP1 no CPT: qHTS for Inhibitors of human tyrosyl-DNA phosphodiesterase 1 (TDP1): qHTS in cells in absence of CPT; DT40 Tdp1-/- hTDP1 cells, no CPT, ATP luminescence, 48 h; 420,000 tested, 15% active; AID 686978, 2013; Potency, µM (titrated, usually from 46.2 µM), inactives show at the highest dose activity change, negative = growth inhibition, most hits filed as inhibitors; further: potency means the concentration at half of the fitted maximal effect; on the % scale 0 is the no-effect control and ±100 the full control effect; nearly all actives have a fitted effect of over 55% in size
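Luminescent ATP content (CellTiter-Glo) served as the growth readout. Knockout chicken DT40 cells expressing human TDP1 were exposed to compounds without camptothecin for a minimum 48 hr at 37 °C.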
miR-21 act: qHTS Assay for Modulators of miRNAs and/orActivators of miR-21; Potency, µM (top dose mostly 38.3 µM), without a hit: at the top dose activity change, positive = activation, hits mostly activators; 340,000 tested, under 10 active; HeLa miR-21 FLuc reporter, luciferase, 48 h; AID 2288, 2010;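 further: % of control where 0% means no effect; miR-21 action dims this reporter so a rising signal means less miR-21 action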
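HeLa miR-21-FLuc reporter line, endogenous miR-21; 2000 cells/well in DMEM/10% FBS; compound titration up to ~40uM final, 48 h, 37 degree Celsius; luciferase detection reagent, 15 min lysis, CCD luminescence.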
DT40 TDP1 CPT: qHTS for Inhibitors of human tyrosyl-DNA phosphodiesterase 1 (TDP1): qHTS in cells in presence of CPT. Potency, µM (titrated, usually from 46.2 µM), for inactives: top-dose activity change, negative = growth inhibition, actives largely listed as inhibitors. chicken DT40 Tdp1-/-;hTDP1 cells + 20 nM CPT, ATP luminescence, 48 h. 420,000 tested, 12% active; further: potency means the concentration at half of the fitted maximal effect; on the % scale 0 is the no-effect control and ±100 the full control effect; nearly all actives have a fitted effect of over 55% in size
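Chicken DT40 Tdp1-/- cells complemented with human TDP1, 400 cells/well, exposed to compounds plus 20 nM camptothecin for at least 48 h at 37 C; viability read as ATP content by CellTiter-Glo luminescence.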
The depositor's hits bear a star; ? = inconclusive; nt = no result shown; ! = not confirmed by another sample; [ ] = dose if it differs, or a comment. Unless noted, the call rests on the fitted dose curve; in most records, active means well fitted curve in the direction sought with a large enough effect; inconclusive means small, poorly fitted or top-dose-only effect, or another doubt; inactive means no such curve, though single readings can be large; an effect the other way counts as inactive or inconclusive.

SMILES | TDP1 inh | uPA generation | DT40 TDP1 no CPT | miR-21 act | DT40 TDP1 CPT
COC(=O)c1cc(NC2c3ccccc3C(=O)N2Cc2ccco2)cc(C(=O)OC)c1 (centres undefined) | 3% | 4% | 2% | -3% | -7%
Cc1cccc(NC(=O)CN(C)C(=O)C2CC2)c1C | -1%[56.1 µM] | -3% | -6% | nt | -5%
Cc1ccc(OCC(=O)c2cc(C)n(Cc3cccs3)c2C)c([N+](=O)[O-])n1 | 5% | -7% | 5.8µM* | 7% | 6.5µM*
Cc1ccc(NC(=O)C2(c3ccccc3)CC2(Cl)Cl)cc1C (centres undefined) | -8% | 6% | 16µM* | -41% | ?
CC(C)(C)c1cc(C(=O)N/N=C/c2ccc(O)cc2)n(-c2ccccc2)n1 | 6% | -14% | ? | -2% | ?
COc1ccc(CC(=O)N/N=C/c2cccn2-c2ccc([N+](=O)[O-])cc2)cc1OC | -3% | -4% | 15µM* | 8% | 16µM*
Fc1ccc(/C=N/c2c(-c3ccc(F)cc3)nc3n2CCS3)cc1 | 5% | 7% | -26% | -13% | -21%
CCCCCCN1C[C@H](O)[C@@H](n2cc(-c3ccc(F)cc3)nn2)C[C@@H]1c1ccccc1 | nt | nt | 21µM* | nt | 21µM*
Cc1cc(N2CCCCC2)nc(NCc2ccccc2)n1 | 4% | -9% | 7.3µM* | ? | 10µM*
O=C1c2ccccc2C(c2nc3ccccc3[nH]2)N1Cc1ccco1 (centres undefined) | nt | nt | -2% | nt | 5%
Cc1cc(C)nc(SCc2nnc(SCC(=O)O)n2-c2ccccc2)n1 | -8% | 0% | -3% | 2% | 2%
O=C(NCc1ccco1)C(Cc1ccccc1)N1C(=O)c2ccccc2C1=O (centres undefined) | 2% | -4% | -20% | -4% | 21µM*
Cc1ccc([N+](=O)[O-])cc1NC(=O)c1ccccc1 | 0% | 0% | -16% | 0% | 1%
S=C(Nc1ccc(Cl)cc1)NC1CCN(Cc2ccccc2)CC1 | 6% | 2% | 9.2µM* | 26% | 21µM*
CC1CCCCC1NC(=S)Nc1ccc(SC(F)F)cc1 (centres undefined) | 2% | -14% | ? | ? | ?
COc1ccccc1/C=C/c1nc2ccccc2c(=O)o1 | nt | ? | -19% | nt | -8%
CSc1cccc(NC(=S)N(CCC(C)C)C(C)c2ccncc2)c1 (centres undefined) | 5% | -4% | -22% | -10% | ?
COc1cc(CCC(=O)OCn2nnc3ccccc3c2=O)cc(OC)c1OC | 6% | 5% | -19% | -11% | -17%
Cc1ccc(-c2nc3c(C)cc(Br)cn3c2Cc2ccsc2)cc1 | nt | nt | ? | nt | 18µM*
COC(=O)N/N=C/c1cc(Br)ccc1O | 0% | -2% | -14% | -8% | -1%
Cc1cccc(NC(=O)c2cc(-c3cccnc3)nc3c(C)cccc23)n1 | 3% | 0% | 15µM* | -1% | ?
Oc1ccc(CNc2ccccc2C(F)(F)F)c2cccnc12 | 0% | nt | nt | nt | nt
COc1ccc(OC)c(C=NNC(=O)NN=Cc2cc(OC)ccc2OC)c1 | nt | nt | 26µM* | nt | ?
O=C1CC(N2CCc3ccccc32)C(=O)N1c1ccccc1 (centres undefined) | nt | 2% | 0% | -27% | 12%
Cc1cccc(OCC(=O)O/N=C(\N)Cc2ccc([N+](=O)[O-])cc2)c1 | 0% | ? | -4% | 3% | -8%
SMILES | TDP1 inh | uPA generation | DT40 TDP1 no CPT | miR-21 act | DT40 TDP1 CPT
O=C(CN1CCN(c2ccccc2O)CC1)Nc1ccc([N+](=O)[O-])cc1Br | 6% | 4% | 23µM* | -2% | ?
Cn1c(/C=C/c2ccccc2)nc2ccccc2c1=O | nt | -13% | ? | -28% | -76%
Cc1cc2c(=Cc3ccc(N(C)C)cc3)c3ccccc3n2[n+]1C | nt | -9% | 0.46µM* | nt | 0.52µM*
CCn1c2ccc(C)cc2c2nnc(NN)nc21 | 6% | -4% | 9.2µM* | -13% | 18µM*
Cc1ccc(NS(=O)(=O)c2ccc3c(c2)NC(=O)CCS3)c(C)c1 | 5% | -4% | ? | 15% | 23µM*
COc1ccc(C2/C=C\CN(C(=O)C3CC3)CC(=O)N2Cc2ccc(F)cc2)cc1 (centres undefined) | 4% | 1% | -19% | 5% | -3%
COc1ccc(Cn2c(-c3ccco3)nc3oc4ccccc4c(=O)c3c2=O)cc1 | 3% | -3% | -13% | -1% | -12%
CN1CCN(C(=S)Nc2ccc(Cl)c(Cl)c2)CC1 | 4% | -3% | ? | -1% | -8%
Cc1ccc(-n2c(=O)c3cccnc3n2CC(=O)Nc2ccc(C)cc2Cl)cc1 | -3% | nt | 13µM* | 6% | ?
CC(C)N(Cc1ccccc1)C(=O)CN1C(=O)COc2ccc(S(=O)(=O)NC3CCCC3)cc21 | 1% | -15% | 23µM*! | 2% | 26µM*
CC(=O)NC1C(=O)N(C)c2ccc(Br)cc21 (centres undefined) | 4% | 6% | 0% | 0% | -10%
N/N=C(/Cc1nc2ccccc2[nH]1)c1ccc([N+](=O)[O-])cc1 | 10% | -6% | ? | -45% | 26µM*
COc1ccccc1N1CCN(C2CCCCC2NS(=O)(=O)c2ccccc2)CC1 (centres undefined) | 7% | 5% | 16µM* | 10% | 21µM*
CCCCn1nnnc1SCC(=O)NCc1ccccc1 | -1% | 2% | -3% | -3% | -10%
Fc1ccc(NC(=S)Nc2ccc(Cl)cc2)cc1 | 6% | -3% | 23µM* | 20% | ?
CCOC(=O)c1ccc(N=c2sc(C(=O)OC)cc(=O)n2CCCN2CCOCC2)cc1 | 7% | ? | 15µM* | 22% | 15µM*
COc1ccc(/C=C/C(=O)NC2CCN(Cc3ccccc3)CC2)cc1OC | 6% | 0% | -5% | -2% | -8%
CC(C)N1C(=O)/C(=C\c2nc3ccccc3c(=O)n2-c2ccccc2)c2ccccc21 | 11% | -9% | 16µM* | 12% | 23µM*
O=C(CN(Cc1ccc(F)cc1)C(=O)CNS(=O)(=O)c1ccc(F)cc1)NCc1ccco1 | 0% | -2% | -26% | 1% | -20%
CCOC(=O)c1c(C)[nH]c(C(=O)OCC(=O)NCc2ccco2)c1C | nt | nt | 23µM* | nt | 18µM*
